These results are taken from PMC12864922, “TDP-43 directly inhibits mRNA accumulation in neurites through modulation of mRNA stability”.

In all, about 9,900 sequences were measured (“r (bound/input frequency ratio)”: median about 0.7, highest 2% from about 6.5 on). The full list was thinned out, with the highest values kept by preference.

B1: ENSMUSG00000061578.87|Ksr2 (ssRNA)
RNA: GGGAGUUCUACAGUCCGACGAUCGCUUCGAUAUCCGCAUGCUAGGGUUAAACUUGCAAACAUCUGAUUUUAGAGGUCCCAUUCCAAGAUGGAAGUCACCGGUUGCCGCUGAGCACACAAUUCUGAAGGACAGUAGGCAGUCCUGCAGGUCUUUUUUAGCACAGGGCCUCUCUGGGGACCAGUCCCUGGCCUUCACCCUUCUCCCAUUUUGUAAGAACACUGUUCUAACUCACCUCAUGCCCACGCUACCCUGGGCAACUGGAGAACACCAUAGCGUUUCAGCUGAUGUGACAUUUGGUGUGACCUCUUGCGGUCGCACUAGUGUGGAAUUCUCGGGUGUCAAGG
B2: ENSMUSG00000058297.296|Spock2|65:70 (ssRNA)
RNA: GGGAGUUCUACAGUCCGACGAUCGCUUCGAUAUCCGCAUGCUAAGAGAAUGAGAGAGAGAAUACCCGAGGGCCACCCUGAUGCCCAGGAAGAGUGAGGGCAGCCCCCACACACGUGGAAGAGGCUGGGCAGCUAGCUACUGGGGACCUUGUGCUGAGGCUUCCAGGACAAAGCCCCAGUCUGGCUCUCCCCCAGCCUCUCAGGGGCACUGGCUGGUCACAUCCACUGAGUAUUGAUCGGUUGGACUUUAGGGAAGAGCCUCCUCCUUCCCAUUCCUUUCUGCCACCCUGGAAUGGCCACCUUACUCUUGCGGUCGCACUAGUGUGGAAUUCUCGGGUGUCAAGG
B3: ENSMUSG00000058297.295|Spock2|71:76 (ssRNA)
RNA: GGGAGUUCUACAGUCCGACGAUCGCUUCGAUAUCCGCAUGCUAAAUGAGAGAGAAUGAGAGAGAGAAUACCCGAGGGCCACCCUGAUGCCCAGGAAGAGUGAGGGCAGCCCCCACACACGUGGAAGAGGCUGGGCAGCUAGCUACUGGGGACCUUGUGCUGAGGCUUCCAGGACAAAGCCCCAGUCUGGCUCUCCCCCAGCCUCUCAGGGGCACUGGCUGGUCACAUCCACUGAGUAUUGAUCGGUUGGACUUUAGGGAAGAGCCUCCUCCUUCCCAUUCCUUUCUGCCACCCUGGAAUGGCCCUCUUGCGGUCGCACUAGUGUGGAAUUCUCGGGUGUCAAGG
B4: ENSMUSG00000058297.288|Spock2|113:118 (ssRNA)
RNA: GGGAGUUCUACAGUCCGACGAUCGCUUCGAUAUCCGCAUGCUAAGAGAGAGAGAGAGAGAGAGAGAGAGAGAGAAAGAGAGAGAGAAUGAGAGAGAAUGAGAGAGAGAAUACCCGAGGGCCACCCUGAUGCCCAGGAAGAGUGAGGGCAGCCCCCACACACGUGGAAGAGGCUGGGCAGCUAGCUACUGGGGACCUUGUGCUGAGGCUUCCAGGACAAAGCCCCAGUCUGGCUCUCCCCCAGCCUCUCAGGGGCACUGGCUGGUCACAUCCACUGAGUAUUGAUCGGUUGGACUUUAGGGAAGCUCUUGCGGUCGCACUAGUGUGGAAUUCUCGGGUGUCAAGG
B5: ENSMUSG00000058297.287|Spock2|119:124 (ssRNA)
RNA: GGGAGUUCUACAGUCCGACGAUCGCUUCGAUAUCCGCAUGCUAAGAGAGAGAGAGAGAGAGAGAGAGAGAGAGAGAGAGAAAGAGAGAGAGAAUGAGAGAGAAUGAGAGAGAGAAUACCCGAGGGCCACCCUGAUGCCCAGGAAGAGUGAGGGCAGCCCCCACACACGUGGAAGAGGCUGGGCAGCUAGCUACUGGGGACCUUGUGCUGAGGCUUCCAGGACAAAGCCCCAGUCUGGCUCUCCCCCAGCCUCUCAGGGGCACUGGCUGGUCACAUCCACUGAGUAUUGAUCGGUUGGACUUUACUCUUGCGGUCGCACUAGUGUGGAAUUCUCGGGUGUCAAGG
B6: ENSMUSG00000058297.289|Spock2|107:112 (ssRNA)
RNA: GGGAGUUCUACAGUCCGACGAUCGCUUCGAUAUCCGCAUGCUAAGAGAGAGAGAGAGAGAGAGAGAGAAAGAGAGAGAGAAUGAGAGAGAAUGAGAGAGAGAAUACCCGAGGGCCACCCUGAUGCCCAGGAAGAGUGAGGGCAGCCCCCACACACGUGGAAGAGGCUGGGCAGCUAGCUACUGGGGACCUUGUGCUGAGGCUUCCAGGACAAAGCCCCAGUCUGGCUCUCCCCCAGCCUCUCAGGGGCACUGGCUGGUCACAUCCACUGAGUAUUGAUCGGUUGGACUUUAGGGAAGAGCCUCCUCUUGCGGUCGCACUAGUGUGGAAUUCUCGGGUGUCAAGG
B7: ENSMUSG00000058297.293|Spock2|83:88 (ssRNA)
RNA: GGGAGUUCUACAGUCCGACGAUCGCUUCGAUAUCCGCAUGCUAAAAGAGAGAGAGAAUGAGAGAGAAUGAGAGAGAGAAUACCCGAGGGCCACCCUGAUGCCCAGGAAGAGUGAGGGCAGCCCCCACACACGUGGAAGAGGCUGGGCAGCUAGCUACUGGGGACCUUGUGCUGAGGCUUCCAGGACAAAGCCCCAGUCUGGCUCUCCCCCAGCCUCUCAGGGGCACUGGCUGGUCACAUCCACUGAGUAUUGAUCGGUUGGACUUUAGGGAAGAGCCUCCUCCUUCCCAUUCCUUUCUGCCACCUCUUGCGGUCGCACUAGUGUGGAAUUCUCGGGUGUCAAGG
B8: ENSMUSG00000058297.290|Spock2|101:106 (ssRNA)
RNA: GGGAGUUCUACAGUCCGACGAUCGCUUCGAUAUCCGCAUGCUAAGAGAGAGAGAGAGAGAGAAAGAGAGAGAGAAUGAGAGAGAAUGAGAGAGAGAAUACCCGAGGGCCACCCUGAUGCCCAGGAAGAGUGAGGGCAGCCCCCACACACGUGGAAGAGGCUGGGCAGCUAGCUACUGGGGACCUUGUGCUGAGGCUUCCAGGACAAAGCCCCAGUCUGGCUCUCCCCCAGCCUCUCAGGGGCACUGGCUGGUCACAUCCACUGAGUAUUGAUCGGUUGGACUUUAGGGAAGAGCCUCCUCCUUCUCUUGCGGUCGCACUAGUGUGGAAUUCUCGGGUGUCAAGG
B9: ENSMUSG00000058297.298|Spock2|53:58 (ssRNA)
RNA: GGGAGUUCUACAGUCCGACGAUCGCUUCGAUAUCCGCAUGCUAAGAGAAUACCCGAGGGCCACCCUGAUGCCCAGGAAGAGUGAGGGCAGCCCCCACACACGUGGAAGAGGCUGGGCAGCUAGCUACUGGGGACCUUGUGCUGAGGCUUCCAGGACAAAGCCCCAGUCUGGCUCUCCCCCAGCCUCUCAGGGGCACUGGCUGGUCACAUCCACUGAGUAUUGAUCGGUUGGACUUUAGGGAAGAGCCUCCUCCUUCCCAUUCCUUUCUGCCACCCUGGAAUGGCCACCUUAAUCGUCAUCUCCCUCUUGCGGUCGCACUAGUGUGGAAUUCUCGGGUGUCAAGG

The target in the test is TDP-43 (Homo sapiens, UniProt Q13148 1-414). Kind of test: RNA Bind-n-Seq with designed 260-mer pool; 25 mM Tris-HCl, 150 mM KCl, 3 mM MgCl2, BSA (printed 500 mg/mL), 20 units/mL SUPERase IN; pH not stated; 500 nM RNA pool, 1 h, 4 C; TDP-43 5, 50, 500 nM; high values mean tight binding. The note with it: protein: recombinant; tags: SBP (GST cleaved off with PreScission; pGEX-GST-SBP). The method in brief: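 Binding (R) is the ratio of each oligo's mapped-read-normalized abundance in the bound fraction to its abundance in the input. To obtain it, SBP-tagged recombinant TDP-43 (5, 50 or 500 nM) on streptavidin beads was incubated with 500 nM of an in vitro-transcribed 260-nt 3′ UTR oligo pool for 1 h at 4 °C in 25 mM Tris-HCl, 150 mM KCl, 3 mM MgCl2, BSA and SUPERase IN. The RNA retained after washing was released with biotin, then reverse transcribed, amplified by PCR and sequenced.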
Chain of TDP-43 (Q13148 whole entry): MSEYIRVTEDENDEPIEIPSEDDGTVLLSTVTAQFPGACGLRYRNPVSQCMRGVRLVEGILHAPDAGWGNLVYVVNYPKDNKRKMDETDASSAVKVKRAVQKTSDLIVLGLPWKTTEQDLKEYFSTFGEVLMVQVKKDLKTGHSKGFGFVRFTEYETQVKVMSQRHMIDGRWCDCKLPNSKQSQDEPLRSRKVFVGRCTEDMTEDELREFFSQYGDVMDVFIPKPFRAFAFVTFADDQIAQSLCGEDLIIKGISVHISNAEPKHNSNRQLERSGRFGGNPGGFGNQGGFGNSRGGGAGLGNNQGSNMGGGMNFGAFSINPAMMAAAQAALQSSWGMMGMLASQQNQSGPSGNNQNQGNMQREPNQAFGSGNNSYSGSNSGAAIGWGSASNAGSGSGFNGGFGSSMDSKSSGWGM
For the molecule B1, the binding signal is 0.338 R (bound/input frequency ratio).
On to B2, for which the binding signal was 4.88 R (bound/input frequency ratio).
Next, B3: 3.59 R (bound/input frequency ratio); B4: 7.71 R (bound/input frequency ratio).
The figure for B5 is 7.84 R (bound/input frequency ratio); for B6 it is 7.59 R (bound/input frequency ratio).
The figure for B7 is 3.42 R (bound/input frequency ratio); for B8 it is 8.37 R (bound/input frequency ratio); for B9 it is 2.36 R (bound/input frequency ratio).
